Laboratory results as given in PubChem BioAssay (Tox21).
Several values for one entry are separate records, joined by “and”; a condition that tells them apart may be missing. Equal values may be shown once. Inconclusive results are not listed. Entries that show only a call come without a potency. Activity calls are given as the source filed them. The call rests on the fitted dose curve; in most records, active means well fitted curve in the direction sought with a large enough effect in the repeat runs; inconclusive means weak or mixed curves; inactive means no such curve, though single readings can be large; an effect the other way counts as inactive or inconclusive.

Assay: qHTS assay for small molecule disruptors of the mitochondrial membrane potential (AID 720635); further: potency means the concentration at half of the fitted maximal effect
Conditions: HepG2 mitochondrial membrane potential, Mito-MPS dye ratio; series mostly up to 83.2 µM
Procedure, shortened: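 HepG2 cells (2,000/well) attached overnight at 37C, then took compound for 1 hr at 37C, 5% CO2. Mito-MPS dye was added for 30 min; fluorescence was read at 490/535 nm (monomers) and 540/590 nm (aggregates).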

SMILES | Potency
ClC=C(Cl)Cl | inactive
CC(c1ccc(O)cc1)(c1ccc(O)cc1)c1ccc(O)cc1 | 48.6 µM (active)
C=CC(C)=O | inactive
CC1CC(CC2CCC(N)C(C)C2)CCC1N (stereo not given) | inactive
CCN(C)N=O | 1.9 µM (active)
II | 19.3 µM (active)
O=NN1CCNCC1 | inactive
CCCCNP(N)(N)=S | inactive
c1ccc(C2CC2)c(OCC2=NCCN2)c1 | inactive
CCOP(=S)(OCC)Oc1nc(Cl)c(Cl)cc1Cl | 13.7 µM (active) and 30.6 µM (active)
CCCCCCC#N | inactive
Cn1sc(Cl)cc1=O | inactive
CCCCCCCCOC(=O)c1ccc(C(=O)OCCCCCCCC)c(C(=O)OCCCCCCCC)c1 | inactive
O=NN1CCCCCC1 | inactive
CCOc1nc(F)cc2nc(S(=O)(=O)Nc3c(Cl)cccc3Cl)nn12 | inactive
CCBr | inactive
Brc1ccc(Oc2ccccc2)cc1 | inactive

SMILES | Potency
Cc1ccc2ccccc2c1 | inactive
N#CCc1ccccc1 | inactive
CC/C(=N\OC/C=C/Cl)C1=C(O)CC(C2CCOCC2)CC1=O (stereo not given) | inactive
N#Cc1cc(I)c(O)c(I)c1 | 3.44 µM (active)
COC(=O)C(Cl)C(=O)OC | inactive
O=[N+]([O-])c1ccccc1CCl | inactive
COc1cc(CC(C)N)cc2c1OCO2 (stereo not given) | inactive
Nc1nc(=S)[nH][nH]1 | inactive
Nc1nc(N)nc(N)n1 | inactive
COCC(C)N(C(=O)CCl)c1c(C)csc1C (stereo not given) | inactive
c1ccc(CN2CCNCC2)cc1 | inactive
CCCCCCCCCC(=O)O[C@H]1CC[C@H]2[C@@H]3CCC4=CC(=O)CC[C@@H]4[C@H]3CC[C@]12C | inactive
C=CCC1([C@H](C)CCC)C(=O)NC(=O)NC1=O | inactive
CCOP(=O)(OCC)SCCSCC | inactive
Cc1cc(=O)[nH]o1 | inactive
IC(I)=C(I)I | 4.33 µM (active)
CN1C(=O)NC(=O)C(C)(C2=CCCCC2)C1=O (stereo not given) | inactive

Assay: qHTS assay to test for compound auto fluorescence at 590 nm (red) in HepG2 cells (AID 720674)
Conditions: HepG2 autofluorescence, red 540/590 nm, 1 h; series mostly up to 91.3 µM
Procedure, shortened: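 Intrinsic compound fluorescence in the red window (Ex/Em 540/590 nm) is measured in attached HepG2 cells exposed for 1 hr, DMSO vehicle as baseline, benchmarked to Rose Bengal sodium.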

SMILES | outcome
ClC=C(Cl)Cl | inactive
CC(c1ccc(O)cc1)(c1ccc(O)cc1)c1ccc(O)cc1 | inactive
CC1CC(CC2CCC(N)C(C)C2)CCC1N (stereo not given) | inactive
O=NN1CCNCC1 | inactive
CCCCNP(N)(N)=S | inactive
c1ccc(C2CC2)c(OCC2=NCCN2)c1 | inactive
CCOP(=S)(OCC)Oc1nc(Cl)c(Cl)cc1Cl | inactive
CCCCCCC#N | inactive
Cn1sc(Cl)cc1=O | inactive
CCCCCCCCOC(=O)c1ccc(C(=O)OCCCCCCCC)c(C(=O)OCCCCCCCC)c1 | inactive
O=NN1CCCCCC1 | inactive
CCOc1nc(F)cc2nc(S(=O)(=O)Nc3c(Cl)cccc3Cl)nn12 | inactive
Brc1ccc(Oc2ccccc2)cc1 | inactive
Cc1ccc2ccccc2c1 | inactive
N#CCc1ccccc1 | inactive
CC/C(=N\OC/C=C/Cl)C1=C(O)CC(C2CCOCC2)CC1=O (stereo not given) | inactive
N#Cc1cc(I)c(O)c(I)c1 | inactive
COC(=O)C(Cl)C(=O)OC | inactive
O=[N+]([O-])c1ccccc1CCl | inactive
COc1cc(CC(C)N)cc2c1OCO2 (stereo not given) | inactive
Nc1nc(=S)[nH][nH]1 | inactive
COCC(C)N(C(=O)CCl)c1c(C)csc1C (stereo not given) | inactive
c1ccc(CN2CCNCC2)cc1 | inactive
CCCCCCCCCC(=O)O[C@H]1CC[C@H]2[C@@H]3CCC4=CC(=O)CC[C@@H]4[C@H]3CC[C@]12C | inactive
C=CCC1([C@H](C)CCC)C(=O)NC(=O)NC1=O | inactive
CCOP(=O)(OCC)SCCSCC | inactive
CN1C(=O)NC(=O)C(C)(C2=CCCCC2)C1=O (stereo not given) | inactive

Assay: qHTS assay to test for compound auto fluorescence at 535 nm (green) in HepG2 cells (AID 720675)
Conditions: green autofluorescence 485/535 nm, 1 h; series mostly up to 91.3 µM

SMILES | outcome
ClC=C(Cl)Cl | inactive
CC(c1ccc(O)cc1)(c1ccc(O)cc1)c1ccc(O)cc1 | inactive
C=CC(C)=O | inactive
CC1CC(CC2CCC(N)C(C)C2)CCC1N (stereo not given) | inactive
CCN(C)N=O | inactive
II | inactive
O=NN1CCNCC1 | inactive
CCCCNP(N)(N)=S | inactive
c1ccc(C2CC2)c(OCC2=NCCN2)c1 | inactive
CCOP(=S)(OCC)Oc1nc(Cl)c(Cl)cc1Cl | inactive
CCCCCCC#N | inactive
Cn1sc(Cl)cc1=O | inactive
CCCCCCCCOC(=O)c1ccc(C(=O)OCCCCCCCC)c(C(=O)OCCCCCCCC)c1 | inactive
O=NN1CCCCCC1 | inactive
CCOc1nc(F)cc2nc(S(=O)(=O)Nc3c(Cl)cccc3Cl)nn12 | inactive
CCBr | inactive
Brc1ccc(Oc2ccccc2)cc1 | inactive

SMILES | outcome
Cc1ccc2ccccc2c1 | inactive
N#CCc1ccccc1 | inactive
CC/C(=N\OC/C=C/Cl)C1=C(O)CC(C2CCOCC2)CC1=O (stereo not given) | inactive
N#Cc1cc(I)c(O)c(I)c1 | inactive
COC(=O)C(Cl)C(=O)OC | inactive
O=[N+]([O-])c1ccccc1CCl | inactive
COc1cc(CC(C)N)cc2c1OCO2 (stereo not given) | inactive
Nc1nc(=S)[nH][nH]1 | inactive
Nc1nc(N)nc(N)n1 | inactive
COCC(C)N(C(=O)CCl)c1c(C)csc1C (stereo not given) | inactive
c1ccc(CN2CCNCC2)cc1 | inactive
CCCCCCCCCC(=O)O[C@H]1CC[C@H]2[C@@H]3CCC4=CC(=O)CC[C@@H]4[C@H]3CC[C@]12C | inactive
C=CCC1([C@H](C)CCC)C(=O)NC(=O)NC1=O | inactive
CCOP(=O)(OCC)SCCSCC | inactive
Cc1cc(=O)[nH]o1 | inactive
IC(I)=C(I)I | inactive
CN1C(=O)NC(=O)C(C)(C2=CCCCC2)C1=O (stereo not given) | inactive
